Laboratory results reported in ChEMBL document CHEMBL1201862, “PubChem BioAssay data set” (2004).
In all, about 400,000 compounds went through this assay and about 2,100 (0.53%) were called active. Inconclusive results (about 14%) are left out. How the calls were made is not given here. Many of the other results were omitted from the sample, so actives are more common in it than they were.

Each compound was assayed against Ataxin-2 (Homo sapiens) (UniProt Q99700) (assay: qHTS for Inhibitors of ATXN expression.).
Sequence of Ataxin-2 (Homo sapiens) (Q99700 whole entry): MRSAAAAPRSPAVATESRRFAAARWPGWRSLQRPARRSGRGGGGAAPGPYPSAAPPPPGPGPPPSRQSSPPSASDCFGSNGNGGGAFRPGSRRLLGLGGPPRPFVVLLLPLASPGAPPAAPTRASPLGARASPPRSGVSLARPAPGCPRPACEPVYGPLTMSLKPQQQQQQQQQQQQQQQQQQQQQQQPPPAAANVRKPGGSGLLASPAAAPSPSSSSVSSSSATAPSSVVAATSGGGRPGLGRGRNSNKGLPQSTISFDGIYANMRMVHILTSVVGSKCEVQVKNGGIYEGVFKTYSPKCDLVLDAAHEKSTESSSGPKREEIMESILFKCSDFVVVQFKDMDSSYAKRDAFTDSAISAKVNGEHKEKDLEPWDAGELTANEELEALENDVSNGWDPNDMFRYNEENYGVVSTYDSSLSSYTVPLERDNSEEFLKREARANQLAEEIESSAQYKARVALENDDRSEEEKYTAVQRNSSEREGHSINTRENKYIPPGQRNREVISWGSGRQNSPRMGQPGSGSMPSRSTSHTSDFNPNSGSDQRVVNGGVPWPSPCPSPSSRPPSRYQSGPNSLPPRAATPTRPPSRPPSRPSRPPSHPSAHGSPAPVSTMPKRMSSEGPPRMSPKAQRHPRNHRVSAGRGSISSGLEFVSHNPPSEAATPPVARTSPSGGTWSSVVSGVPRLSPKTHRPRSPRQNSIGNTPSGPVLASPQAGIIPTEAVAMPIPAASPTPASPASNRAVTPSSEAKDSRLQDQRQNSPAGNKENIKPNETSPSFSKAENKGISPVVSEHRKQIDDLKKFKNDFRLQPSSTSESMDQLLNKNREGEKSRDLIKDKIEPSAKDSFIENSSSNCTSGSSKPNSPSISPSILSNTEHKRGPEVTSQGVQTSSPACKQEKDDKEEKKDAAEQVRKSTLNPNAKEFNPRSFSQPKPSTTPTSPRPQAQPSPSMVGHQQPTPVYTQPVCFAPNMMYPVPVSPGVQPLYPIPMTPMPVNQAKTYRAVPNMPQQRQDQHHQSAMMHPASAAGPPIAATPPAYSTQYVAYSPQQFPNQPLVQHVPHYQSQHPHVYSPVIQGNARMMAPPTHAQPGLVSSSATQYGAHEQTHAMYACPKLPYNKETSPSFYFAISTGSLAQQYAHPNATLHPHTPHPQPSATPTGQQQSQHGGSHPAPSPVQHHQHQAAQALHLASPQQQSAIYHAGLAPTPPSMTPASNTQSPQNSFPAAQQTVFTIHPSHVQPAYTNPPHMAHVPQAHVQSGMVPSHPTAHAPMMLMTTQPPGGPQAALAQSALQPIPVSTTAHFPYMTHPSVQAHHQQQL
Type: functional

Row | Compound | Potency
1 | C=CCn1c(S)nnc1-c1ccc2ncccc2c1 | inactive
2 | C=C(C)COc1ccc(-c2nc(N)ncc2-c2ccc(Cl)cc2)c(O)c1 | 39.8 µM (active)
3 | Cc1nc(NCC2CC2)c2nnn(Cc3ccccc3)c2n1 | inactive
4 | N#Cc1cccc(NC(=O)CN2C(=O)NC(Cc3ccccc3)C2=O)c1 (configuration not stated) | inactive
5 | Oc1c(Cl)cc(Cl)cc1/C=N/c1ccc(N2CCOCC2)cc1 | inactive
6 | COC(=O)C1=CN(C2CC2)C=C(C(=O)OC)C1c1ccc(C(=O)OC)cc1 | inactive
7 | O=[N+]([O-])c1ccc(C2(O)C[N+](c3ccccc3)=C3SCCN32)cc1 (configuration not stated) | inactive
8 | CC(=O)/C(C#N)=C1\NC(=O)C(Cc2ccccc2C)S1 (configuration not stated) | inactive
9 | O=C(c1nnsc1S(=O)(=O)c1ccc(Cl)cc1)N1CCOCC1 | 26.7 µM (active)
10 | O=C(O)c1ccc(NC2=C/C(=N/S(=O)(=O)c3ccccc3)c3ccccc3C2=O)cc1 | 39.8 µM (active)
11 | COc1ccc2nc(N3CCC(C)CC3)c(C#N)cc2c1 | inactive
12 | COc1cc(C2CC(=O)N(Cc3ccc(F)cc3)c3ccccc3S2)cc(OC)c1OC (configuration not stated) | 28.2 µM (active)
13 | CCN(CC)Cc1c(O)c(Cl)cc2c(C)c(C)c(=O)oc12 | inactive
14 | O=S(=O)(c1ccccc1)N(CC(F)(F)F)c1ccc(C(O)(C(F)(F)F)C(F)(F)F)cc1 | 22.4 µM (active)
15 | Cc1cc(NC(=O)CSc2cn(C)c3ccccc23)no1 | inactive
16 | O=S(=O)(c1ccc(S)nc1)N1CCCCC1 | inactive
17 | O=C(NCc1cccnc1)/C(=C/c1ccc(-c2ccc(Cl)cc2)o1)S(=O)(=O)c1ccccc1 | 35.5 µM (active)
18 | COc1ccc(OC)c(/C=C/C(=O)Nc2ccc(C(=O)OCCC(C)C)cc2)c1 | inactive
19 | CCN=c1ccc(Br)cc(C(=O)/C=C/c2ccc(Cl)cc2)c1O | 31.6 µM (active)
20 | Cc1cc(C(=O)N2CCN(C(=O)c3ccco3)CC2)ccc1[N+](=O)[O-] | inactive
21 | COCCN(C(=O)CCl)C(C(=O)NC1CCCCC1)c1ccccc1C (configuration not stated) | 25.1 µM (active)
22 | O=C(c1cc(Br)ccc1O)N1CCN(S(=O)(=O)Cc2ccccc2)CC1 | inactive
23 | CCOc1ccc(C(=O)C(CN2CCOCC2)c2ccccc2)cc1 (configuration not stated) | 35.5 µM (active)

Row | Compound | Potency
24 | Cc1cc(OCCn2c(C3CC(=O)N(Cc4ccc(F)cc4)C3)nc3ccccc32)ccc1Cl (configuration not stated) | 39.8 µM (active)
25 | CCN1C(=O)c2cccc3c(S(=O)(=O)NCc4ccccc4)ccc1c23 | inactive
26 | CSc1nc2sc3c(c2c(=O)n1CC(C)C)CC(C)(C)OC3 | inactive
27 | O=C1C=CC(=O)N1c1ccc2c(c1)C(NC(=O)C(F)(F)F)c1ccccc1-2 (configuration not stated) | 25.1 µM (active)
28 | O=C(Nc1nc2c(s1)CN(Cc1ccccc1)CC2)C1CCCC1 | inactive
29 | Cc1cc(O)c(C(=O)/C=C/c2c(F)c(F)c(F)c(F)c2F)c(=O)o1 | inactive
30 | CCCCC[C@H](O)/C=C/[C@H]1CCC(=O)[C@@H]1CCCCCCC(=O)N1CCCCC1CO (some centres not stated) | 39.8 µM (active)
31 | Oc1ccc(N=Nc2ccc3c(c2)OCCO3)c2ncccc12 | 15.8 µM (active)
32 | COCCN=C(S)NCCCNc1nc2cc3c(cc2cc1C#N)OCO3 | inactive
33 | Cc1ccc(Sc2nc(C)c([N+](=O)[O-])c(C)c2C#N)cc1 | inactive
34 | COc1ccc(NC(=O)CN2CCN(c3ccccc3)CC2)cc1 | inactive
35 | Cc1ccc2cccc(NS(=O)(=O)c3ccccc3)c2n1 | inactive
36 | CN(Cc1ccc(Cl)cc1)C(=O)CCl | 35.5 µM (active)
37 | c1ccc(COc2ncnc3c2ncn3CCCNC2CCN(Cc3ccccc3)CC2)cc1 | 39.8 µM (active)
38 | COc1ccc(CSc2nc3ccncc3n2Cc2nc(-c3ccc(OC)c(OC)c3)oc2C)cc1 | 39.8 µM (active)
39 | COc1ccc(CCNC(=S)NC(=O)c2cc(OC)c(OC)c(OC)c2)cc1OC | inactive
40 | COc1ccc(C2c3ccc4ccccc4c3Oc3ncn(CCCO)c(=N)c32)cc1 (configuration not stated) | 35.5 µM (active)
41 | O=C(CSc1nnc(-c2ccccc2F)n1C1CC1)Nc1ccc2[nH]c(O)nc2c1 | inactive
42 | COc1ccccc1C1C2=C(CCCC2=O)N(CC(=O)O)C2=C1C(=O)CCC2 | inactive
43 | c1cc2c3c(cccc3c1)C(N1CCOCC1)=N2 | inactive
44 | O=C(OCn1ncc(Cl)c(Cl)c1=O)c1cccc(C(F)(F)F)c1 | 39.8 µM (active)
45 | C=CCc1ccc(O)c(-c2ccc(O)c(CC=C)c2)c1 | 28.2 µM (active)
46 | N#Cc1cc2cc3ccccc3nc2n2c(=O)c3ccccc3nc12 | inactive

Row | Compound | Potency
47 | COc1ccc(NC(=O)CSc2nc(C)cs2)c(OC)c1 | inactive
48 | CCOC(=O)C1=CN(CC2CCCO2)C=C(C(=O)OCC)C1c1ccccc1C(F)(F)F (configuration not stated) | inactive
49 | CCCN1C/C(=C/c2cccc([N+](=O)[O-])c2)C(=O)/C(=C/c2cccc([N+](=O)[O-])c2)C1 | 4.47 µM (active)
50 | CCN1CCN(Cc2c(O)ccc3cc(-c4ccc(OC)cc4)c(=O)oc23)CC1 | inactive
51 | N#C/C(=C\c1c(N2CCOCC2)nc2ccccn2c1=O)C(=O)NC1CCS(=O)(=O)C1 (configuration not stated) | inactive
52 | COC(=O)Cc1cc(=O)oc2cc(O)ccc12 | inactive
53 | O=C(CN1CCN(C(=O)c2c(F)cccc2F)CC1)Nc1ccccc1C(F)(F)F | inactive
54 | CCCn1c(=N)c(C(=O)NCc2cccnc2)cc2c(=O)n3cc(C)ccc3nc21 | inactive
55 | O=C(CCl)N1CCN(S(=O)(=O)c2ccc3c(c2)CCC3)CC1 | 8.91 µM (active)
56 | COc1ccc(N2CCN(CCN3C(=O)c4ccccc4C3=O)CC2)cc1 | inactive
57 | CC(C)CN1C(=O)/C(=C/c2c[nH]nc2-c2ccccc2)SC1=S | 39.8 µM (active)
58 | Cc1cc(=O)oc2c(CN3CC(C)OC(C)C3)c(O)c(Cl)cc12 (configuration not stated) | inactive
59 | NC(Cc1ccc(Cl)cc1)c1csc(Nc2cc(Oc3ccccc3)ncn2)n1 (configuration not stated) | 35.5 µM (active)
60 | Cc1ccc2c(c1)-c1c(cnn1CC(=O)N(Cc1ccco1)C1CCCCC1)CO2 | 37.7 µM (active)
61 | Clc1ccc(OCCCNCc2ccccc2)c(Br)c1 | 39.8 µM (active)
62 | C=CC[C@@H](CC(=O)N(CCO)Cc1ccccc1)C(=O)N[C@H](COC(=O)[C@@H](CC=C)Cc1ccc(F)cc1)Cc1ccccc1 | 28.2 µM (active)
63 | COc1cccc(C2C=C(c3cccs3)Nc3ncnn32)c1OC (configuration not stated) | inactive
64 | Cc1c(CCC(=O)NC2CC2)c(=O)oc2cc(O)ccc12 | inactive
65 | CCOC(=O)c1c(NC(=O)C(C)Sc2cccc[n+]2[O-])sc2c1CCN(Cc1ccccc1)C2 (configuration not stated) | inactive
66 | CCN(C(=O)c1ccco1)c1nc(-c2ccc(OC)cc2)cs1 | inactive
67 | CCn1cc2nc(SCc3cccc(OC)c3)n(Cc3ccc(Cl)cc3)c(=O)c2n1 | inactive
68 | CN1CCN(C(=O)CCN2C(=O)/C(=C\c3ccc(F)cc3)SC2=S)CC1 | 39.8 µM (active)
69 | CCCS(=O)(=O)c1nnnn1-c1cccc(OC)c1 | 35.5 µM (active)

Row | Compound | Potency
70 | COc1ccc(OC)c([N+](=O)[O-])c1C(N)=O | inactive
71 | Cc1cc(N2CCCC2)c(F)cc1/C=C\[N+](=O)[O-] | inactive
72 | O=C(CSc1ccccn1)N1CCN(c2ncc(C(F)(F)F)cc2Cl)CC1 | inactive
73 | Cc1oc2c(c1C(=O)c1ccccc1)C(=O)C(=O)c1ccccc1-2 | 3.98 µM (active)
74 | COC(=O)c1ccc(-c2sc3nc(N4CCOCC4)c4c(c3c2N)CC(C)(C)OC4)o1 | inactive
75 | COc1ccc2cc(-c3nc4ccc(C(=O)O)cc4[nH]3)c(=O)oc2c1 | inactive
76 | COc1ccc(CNC(=O)COC(=O)c2ccc(C)c(S(=O)(=O)N3CCOCC3)c2)cc1OC | inactive
77 | CC(C)=CCC/C(C)=C/CNC(=O)C[C@H]1C[C@H](C(=O)N(C(C)C)C(C)C)[C@@]2(C)c3[nH]c4cc(CCC(=O)N(C)C)ccc4c3CCN2C1=O | 20 µM (active)
78 | COc1ccc(-c2nnc(SCc3cc(=O)c4cc(C)cc(C)c4[nH]3)n2C)cc1 | 17.8 µM (active)
79 | O/C(=C\c1nc2ccccc2nc1O)c1cccs1 | inactive
80 | Cc1ccc(Nc2nc(Cl)c(C=O)s2)cc1Cl | inactive
81 | CCC(C(=O)Nc1cc(OC)cc(OC)c1)n1nc(-c2ccc(C)c(C)c2)ccc1=O (configuration not stated) | 25.1 µM (active)
82 | COc1cc(/C=C/C(=O)c2ccc(C)cc2)ccc1OCC#N | 39.8 µM (active)
83 | CC(=O)Nc1ccc(S(=O)(=O)Nc2nc(C)cc(-n3nc(C)cc3C)n2)cc1 | inactive
84 | COC(=O)c1cc2c(s1)-c1cc(F)ccc1OC2 | inactive
85 | O=C(COC(=O)c1cncc(Br)c1)NCc1cccs1 | inactive
86 | O=C(Nc1nc[nH]n1)c1cccc(S(=O)(=O)N2CCOCC2)c1 | inactive
87 | CCOC(=O)CC1(C)c2nc(NC(C)=O)sc2Cc2sc(NC(C)=O)nc21 | inactive
88 | Cc1cc(N/N=C/c2ccc([N+](=O)[O-])o2)nc2ccccc12 | inactive
89 | CCn1cnc2c1c(=O)n(CC(=O)NN)c(=O)n2Cc1ccccc1 | inactive
90 | COc1cccc(-c2csc(/C(C#N)=C/Nc3cc4oc5ccccc5c4cc3OC)n2)c1 | inactive
91 | CC(=O)c1ccc2noc(-c3ccc(C)cc3)c2c1 | inactive
92 | c1cn2c(NC3CCCC3)c(-c3ccc(N4CCOCC4)cc3)nc2cn1 | inactive
